According to PubChem BioAssay AID720647 (Broad Institute, 2013):
Screen size: about 380,000 compounds; about 1,300 (0.34%) were called active. The full list was thinned out, with actives kept by preference. Unmarked numbers belong to inactive results.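 Rule for the calls: active = drop in luminescence signal, shown as inhibition above about 50% in the replicate tests (limit read from the data, passing the limit was not always enough); inconclusive = probably only some replicates passing the limit; inactive = the rest.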

Each compound was assayed on Drosophila bursicon receptor LGR2 (rickets) (assay: LGR2 cAMP reporter signal reduction – cell-based, HEK293, CRE-luciferase reporter, bursicon stimulation, primary screen (AID 720647;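 note: agonist challenge used bursicon conditioned medium at about half maximal strength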)). Settings: bursicon-stimulated, 4 h, at 9.99 µM, hits give high values.
`COc1cccc(CNCc2ccc3c(c2)OCO3)c1` gave an inhibition of -10.4%.
`O=C(CSc1ccccc1F)NC1CCS(=O)(=O)C1` (stereo not given) was tested, and the inhibition was 23.4%.
In the case of `O=C(Nc1nc2ccccc2s1)c1ccc2c(c1)OCO2`, the inhibition is reported as 79.6% (active).
`O=C(C[C@H]1C=C[C@H](NC(=O)Cc2ccccn2)[C@@H](CO)O1)NCCc1ccccc1` was tested, and the inhibition was 12.4%.
Compound `O=C(C[C@H]1C=C[C@@H](NC(=O)Nc2cc(F)ccc2F)[C@H](CO)O1)NCCCN1CCOCC1` has an inhibition of -7.04%.
With `C[C@H](CO)N1C[C@H](C)[C@H](CN(C)C(=O)Nc2ccc(F)cc2)Oc2ccc(NC(=O)Cc3cn(C)c4ccccc34)cc2CC1=O` the inhibition was 10.8%.
`Cc1cc(=O)cc(C)n1-c1ccc(Cl)c(Cl)c1` showed an inhibition of 5.96%.
Compound `C[C@H](NC(=O)C[C@@H]1CC[C@@H]2[C@H](COC[C@@H](O)CN2Cc2cc(F)ccc2F)O1)c1ccccc1` has an inhibition of 4.84%.
Work on `O=C(Nc1ccc2c(c1)[C@H]1C[C@@H](CC(=O)N3CCc4ccccc4C3)O[C@H](CO)[C@H]1O2)Nc1ccccc1F` yielded an inhibition of 12.8%.
`COc1ccc(NC(=O)Nc2ccc3c(c2)[C@@H]2C[C@@H](CC(=O)NCc4ccncc4)O[C@@H](CO)[C@@H]2O3)cc1` gave an inhibition of 6.93%.
With `C[C@@H]1CN([C@@H](C)CO)C(=O)c2cc(C3=CCCC3)cnc2O[C@H]1CN(C)C(=O)c1ccccn1` the inhibition was -11.6%.
In the case of `O=C(NCCc1ccc(C(F)(F)F)cc1)c1ccc2c(c1)OCO2`, the inhibition is reported as -2.8%.
Work on `C[C@@H]1CN([C@@H](C)CO)S(=O)(=O)c2ccc(-c3ccc(C#N)cc3)cc2O[C@H]1CN(C)Cc1ccccn1` yielded an inhibition of 12.2%.
`C[C@H]1CN([C@@H](C)CO)C(=O)c2cc(C3=CCCCC3)cnc2O[C@@H]1CN(C)C(=O)c1ccc(F)cc1` was tested, and the inhibition was 2.17%.
For `O=C(O)c1ccc(N/N=C/c2ccc3ncccc3c2)cc1`, the inhibition was 88.1% (active).
`CCc1sc(N2[C@@H](C#N)[C@@H](c3ccccc3-c3ccccc3)[C@@H]2CO)nc1C` was tested, and the inhibition was 0.259%.
`C[C@@H]1CN([C@H](C)CO)C(=O)c2cc(NC(=O)CCCCCC(=O)Nc3ccccc3N)ccc2O[C@H]1CN(C)Cc1ccncc1` was tested, and the inhibition was -8.39%.
`CCCC(=O)N1CCC2(CC1)CN(C(=O)C1CCCCC1)[C@@H](CO)c1[nH]c3cc(OC)ccc3c12` was tested, and the inhibition was -2.6%.
Compound `O=C1COc2ccc(C(=O)COC(=O)c3ccccc3Cl)cc2N1` has an inhibition of -31.2%.
`O=C(Nc1ccccc1F)N1CC(=O)N2[C@H](C1)[C@H](c1ccc(C#Cc3ccc(F)cc3)cc1)[C@@H]2CO` showed an inhibition of 5.08%.
With `Cc1ccc(-c2cn3cc(C)ccc3n2)cc1` the inhibition was 102% (active).
With `O=S(=O)(Nc1ccc(O)c2ccccc12)c1ccc(OC(F)(F)F)cc1` the inhibition was 58.8% (active).
Compound `C[C@H](CO)N1C[C@H](C)[C@H](CN(C)C(=O)Nc2ccccc2C(F)(F)F)OCc2cn(nn2)CCCC1=O` has an inhibition of 3.25%.
`Cc1ccc2nc(-c3ccc(Br)cc3)cn2c1` was tested, and the inhibition was 96.2% (active).
`COc1ccccc1-c1cn(CC[C@@H]2CC[C@H](NC(=O)c3ccccc3F)[C@H](CO)O2)nn1` was tested, and the inhibition was 0.819%.
